Measurements from PubChem BioAssay AID1159580 (chemical genetic matrix, 2015).
Where “and” joins values, the source holds several entries; their conditions need not be identical. Equal values may be shown once. In all, about 5,500 compounds went through this assay and about 2,000 (36%) were called active. Roughly 18% stayed inconclusive and do not appear here. Rule as the data show it: active = normalized growth mostly below about 0.91 (no sharp cut-off); inconclusive = no clear call, values can overlap the other calls; inactive = mostly above about 0.92. This is one part of the list.

Test: chemical genetic growth profiling, strain panel (AID 1159580);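 also: tested at 20 µM; growth read once vehicle control cultures reached saturation at 30 °C; 1 = growth at the plate median or of vehicle wells; lower values mean less growth of the strain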
Settings: S. cerevisiae deletion strains, growth OD
[1] = locus YAL013W, strain DEP1, active compounds read low
[2] = locus YAL040C, strain CLN3, active compounds read low
[3] = locus YCL061C, strain MRC1 (second series), active compounds read low
[4] = locus YDR363W, strain ESC2, active compounds read low
[5] = locus YER002W, strain NOP16, active compounds read low
[6] = locus YGR078C, strain PAC10, active compounds read low
[7] = locus YJR075W, strain HOC1, active compounds read low
[8] = locus YMR307W, strain GAS1, active compounds read low
[9] = locus YNL175C, strain NOP13, active compounds read low
[10] = locus YNL197C, strain WHI3, active compounds read low
[11] = locus YNL224C, strain SQS1, active compounds read low
[12] = locus YOR083W, strain WHI5 (second series), active compounds read low
[13] = locus YMR263W, strain SAP30, active compounds read low
[14] = locus YNL322C, strain KRE1, active compounds read low
[15] = locus YPL055C, strain LGE1, active compounds read low
[16] = locus YPL241C, strain CIN2, active compounds read low

Measured: normalized growth

CCCN1CCO[C@@H]2c3cc(O)ccc3OC[C@H]21
inactive: [1] 0.981 | [2] 1.09 | [3] 1 | locus YDR150W, strain NUM1, active compounds read low 0.999 | [4] 1.03 | [5] 0.989 | [6] 1.01 | [7] 0.993 | [8] 0.981 | locus YNL153C, strain GIM3, active compounds read low 0.97 | [9] 1.02 | [10] 1 | [11] 0.993 | [12] 1.02

COc1ccc2c(c1O)-c1cccc3c1[C@@H](C2)N(C)CC3
inactive: [1] 0.986 | [2] 0.995 | [3] 1.01 | [4] 0.994 | [5] 1.01 | [6] 1.05 | locus YGR229C, strain SMI1, active compounds read low 1.02 | [7] 1 | [13] 0.994 | [8] 1.02 | locus YNL128W, strain TEP1, active compounds read low 1.01 | [9] 1.02 | [10] 1.02 | [11] 1.01 | [14] 0.985 | [12] 0.972 | [15] 0.989 | [16] 1.01

COc1cc2c(cc1O)CC1c3c(cc(O)c(OC)c3-2)CCN1C (stereo unspecified)
inactive: locus YAL021C, strain ccr4, active compounds read low 1.02 | locus YAL026C, strain drs2, active compounds read low 1.03 | locus YAL030W, strain snc1, active compounds read low 1.01 | locus YBL061C, strain skt5, active compounds read low 1.02 | locus YBR009C, strain hhf1, active compounds read low 1.03 | locus YBR021W, strain FUR4, active compounds read low 0.993 | locus YBR023C, strain chs3, active compounds read low 1.02 | locus YBR171W, strain sec66, active compounds read low 1.01 | locus YBR229C, strain ROT2, active compounds read low 0.999 | locus YBR231C, strain swc5, active compounds read low 1.01 | locus YBR279W, strain paf1, active compounds read low 1.01 | locus YCL011C, strain gbp2, active compounds read low 1.02 | locus YCL016C, strain dcc1, active compounds read low 1 | locus YCL029C, strain bik1, active compounds read low 0.994 | locus YCL061C, strain MRC1, active compounds read low 1.01 | locus YCL069W, strain vba3, active compounds read low 1.01 | locus YCR088W, strain abp1, active compounds read low 1.01 | locus YDL005C, strain med2, active compounds read low 1.03 | locus YDL035C, strain GPR1, active compounds read low 1 | locus YDL040C, strain nat1, active compounds read low 1.01 | locus YDL074C, strain BRE1, active compounds read low 1 | locus YDL101C, strain DUN1, active compounds read low 0.996 | locus YDL185W, strain tfp1, active compounds read low 0.991 | locus YDL192W, strain arf1, active compounds read low 0.996 | locus YDR001C, strain nth1, active compounds read low 1.01 | locus YDR069C, strain doa4, active compounds read low 1.04 | locus YDR101C, strain arx1, active compounds read low 0.98 | locus YDR137W, strain rgp1, active compounds read low 1.04 | locus YDR159W, strain sac3, active compounds read low 1.04 | locus YDR162C, strain NBP2, active compounds read low 1 | locus YDR195W, strain ref2 0.999 | locus YDR297W, strain sur2, active compounds read low 1.01 | locus YDR318W, strain mcm21, active compounds read low 1 | locus YDR334W, strain swr1, active compounds read low 1.01 | locus YDR335W, strain msn5, active compounds read low 1.01 | locus YDR388W, active compounds read low 0.996 | locus YDR392W, strain spt3, active compounds read low 0.95 | locus YDR502C, strain sam2, active compounds read low 0.993 | locus YEL003W, strain gim4, active compounds read low 1.02 | locus YEL037C, strain rad23, active compounds read low 1.01 | locus YEL061C, strain CIN8 (second series), active compounds read low 1.01 | locus YEL061C, strain CIN8, active compounds read low 0.998 | locus YER015W, strain faa2, active compounds read low 1.01 | locus YER016W, strain bim1, active compounds read low 1.02 | locus YER110C, active compounds read low 0.997 | locus YER111C, strain swi4, active compounds read low 1.01 | locus YER155C, strain BEM2 (second series), active compounds read low 1.03 | locus YER155C, strain BEM2, active compounds read low 1 | locus YER167W, strain BCK2, active compounds read low 1 | locus YFR010W, strain ubp6, active compounds read low 1.02 | locus YGL078C, strain dbp3, active compounds read low 0.997 | locus YGL086W, strain mad1, active compounds read low 0.978 | locus YGL167C, strain pmr1, active compounds read low 1 | locus YGL173C, strain kem1, active compounds read low 1.02 | locus YGL227W, strain vid30, active compounds read low 1.02 | locus YGL240W, strain doc1, active compounds read low 1.01 | locus YGL248W, strain PDE1, active compounds read low 1.01 | locus YGL253W, strain hxk2, active compounds read low 1 | locus YGR135W, strain pre9, active compounds read low 0.986 | locus YGR252W, strain gcn5, active compounds read low 0.917 | locus YHR013C, strain ard1, active compounds read low 1 | locus YHR027C, strain rpn1, active compounds read low 1.02 | locus YHR030C, strain SLT2, active compounds read low 1.01 and 0.986 | locus YHR079C, strain IRE1 (second series), active compounds read low 0.993 | locus YHR079C, strain IRE1, active compounds read low 1.01 | locus YHR094C, strain hxt1, active compounds read low 1 | locus YHR129C, strain ARP1, active compounds read low 0.994 | locus YHR142W, strain chs7, active compounds read low 0.996 | locus YHR200W, strain rpn10, active compounds read low 0.988 | locus YIL066C, strain RNR3, active compounds read low 1.01 | locus YIL073C, strain SPO22, active compounds read low 1.03 | locus YIL125W, strain kgd1, active compounds read low 0.986 | locus YIR030C, strain dcg1, active compounds read low 0.992 | locus YJL092W, strain hpr5, active compounds read low 1.01 | locus YJL095W, strain BCK1 (second series), active compounds read low 0.988 | locus YJL095W, strain BCK1, active compounds read low 1.01 and 0.996 | locus YJL115W, strain asf1, active compounds read low 1.02 | locus YJL129C, strain trk1, active compounds read low 1.02 | locus YJL134W, strain LCB3, active compounds read low 1.01 | locus YJL154C, strain vps35, active compounds read low 1.01 | locus YJL164C, strain tpk1, active compounds read low 1.01 | locus YJL166W, strain qcr8, active compounds read low 1.01 | locus YJL168C, strain set2, active compounds read low 0.988 | locus YJL187C, strain SWE1 (second series), active compounds read low 0.998 | locus YJL187C, strain SWE1, active compounds read low 1 | locus YJR043C, strain POL32, active compounds read low 0.987 | locus YJR066W, strain TOR1, active compounds read low 0.946 | [7] 1.01 | locus YKL009W, strain mrt4, active compounds read low 1 | locus YKL068W, active compounds read low 1.01 | locus YKL085W, strain MDH1 (second series), active compounds read low 0.994 | locus YKL085W, strain MDH1, active compounds read low 0.994 | locus YKL160W, strain elf1, active compounds read low 1.01 | locus YKR001C, strain vps1, active compounds read low 1.01 | locus YKR026C, strain gcn3, active compounds read low 0.983 | locus YKR091W, strain srl3, active compounds read low 1.01 | locus YLL001W, strain dnm1, active compounds read low 1 | locus YLL026W, active compounds read low 1.02 | locus YLL041C, strain sdh2, active compounds read low 1.01 | locus YLR027C, strain aat2, active compounds read low 1.01 | locus YLR039C, strain RIC1, active compounds read low 1.01 | locus YLR058C, strain SHM2, active compounds read low 1.01 | locus YLR102C, strain apc9, active compounds read low 0.998 | locus YLR113W, strain HOG1, active compounds read low 0.994 | locus YLR221C, strain rsa3, active compounds read low 1.01 | locus YLR258W, strain gsy2, active compounds read low 1.02 | locus YLR262C, strain YPT6 (second series), active compounds read low 1.03 | locus YLR262C, strain YPT6, active compounds read low 1.01 | locus YLR268W, strain sec22, active compounds read low 0.976 | locus YLR320W, strain mms22, active compounds read low 1.02 | locus YLR330W, strain CHS5, active compounds read low 1.01 | locus YLR342W, strain FKS1 (second series), active compounds read low 0.998 | locus YLR342W, strain FKS1, active compounds read low 1 | locus YLR357W, strain rsc2, active compounds read low 1.04 | locus YLR370C, strain arc18, active compounds read low 1.03 | locus YLR371W, strain rom2, active compounds read low 0.996 | locus YLR384C, strain iki3, active compounds read low 1.02 | locus YLR418C, strain cdc73, active compounds read low 0.98 | locus YML016C, strain PPZ1, active compounds read low 1 | locus YML032C, strain rad52, active compounds read low 1 | locus YML120C, strain ndi1, active compounds read low 1.01 | locus YML124C, strain tub3, active compounds read low 0.992 | locus YMR058W, strain fet3, active compounds read low 1.01 | locus YMR078C, strain ctf18, active compounds read low 1 | locus YMR125W, strain sto1, active compounds read low 1.03 | locus YMR129W, active compounds read low 1.03 | locus YMR205C, strain PFK2, active compounds read low 1.05 | locus YMR223W, strain ubp8, active compounds read low 0.986 | locus YMR231W, strain pep5, active compounds read low 1.01 | [13] 1 | [8] 0.997 | locus YNL067W, strain RPL9B, active compounds read low 0.998 | locus YNL071W, strain lat1, active compounds read low 1.02 | locus YNL183C, strain NPR1, active compounds read low 0.951 | locus YNL209W, strain ssb2, active compounds read low 1.01 | locus YNL233W, strain BNI4, active compounds read low 0.992 | locus YNL248C, strain rpa49, active compounds read low 1 | locus YNL250W, strain rad50, active compounds read low 1 | locus YNL271C, strain bni1, active compounds read low 0.992 | locus YNL298W, strain CLA4, active compounds read low 0.995 | locus YNL307C, strain MCK1, active compounds read low 0.994 | locus YNL322C, strain KRE1 (second series), active compounds read low 1.01 | [14] 1 | locus YNR049C, strain mso1, active compounds read low 1.01 | locus YNR052C, strain pop2, active compounds read low 1.01 | locus YOL012C, strain htz1 0.764 | locus YOL147C, strain pex11, active compounds read low 0.998 | locus YOR001W, strain rrp6, active compounds read low 1.01 | locus YOR061W, strain CKA2, active compounds read low 1.01 | locus YOR069W, strain VPS5, active compounds read low 1 | locus YOR070C, strain gyp1, active compounds read low 1.02 | locus YOR080W, strain dia2, active compounds read low 1.01 | locus YOR083W, strain WHI5, active compounds read low 0.997 | locus YOR106W, strain vam3, active compounds read low 1.03 | locus YOR136W, strain idh2, active compounds read low 0.99 | locus YOR144C, strain elg1, active compounds read low 0.993 | locus YOR184W, strain ser1, active compounds read low 0.992 | locus YOR231W, strain MKK1, active compounds read low 1 | locus YOR265W, strain rbl2, active compounds read low 1 | locus YOR270C, strain vph1, active compounds read low 1.06 | locus YOR290C, strain snf2, active compounds read low 0.999 | locus YOR316C, strain cot1, active compounds read low 1 | locus YPL051W, strain arl3, active compounds read low 0.994 | [15] 0.988 | locus YPL078C, strain atp4, active compounds read low 1.01 | locus YPL106C, strain sse1, active compounds read low 1.04 | locus YPL240C, strain hsp82, active compounds read low 1.01 | [16] 1 | locus YPL256C, strain CLN2, active compounds read low 0.961 | locus YPR119W, strain clb2, active compounds read low 0.998 | locus YPR141C, strain kar3, active compounds read low 0.985 | locus YPR163C, strain tif3, active compounds read low 0.996 | locus YPR167C, strain met16, active compounds read low 1 | strain wtn01, active compounds read low 0.97
